# Hits are enriched below; roughly 3.2% of the tested compounds scored in any of these assays.
# SMARCA2 activ: activators of SMARCA2 function; MG213 cells, MMTV-luciferase reporter, dexamethasone, overnight; activation, % at 9.1 µM; 370,000 compounds, 1% hits; AID 652017; in the data active means activation above about 7.8%
# dFosB activator: activators of mouse delta FosB homodimer; activation, % at 25 µM; 340,000 compounds, 0.99% hits; P13346; AID 493131; purified delta FosB, TAMRA-CDK5 oligo fluorescence polarization; percent of positive-control signal above neutral wells;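 active means mean activation above about 17%, with every replicate also reaching it, limit read from the data, passing the limit was not always enough; inconclusive means only one of the two conditions met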
# Rtt109 Vps75: blocks Candida albicans Rtt109/Vps75 acetyltransferase activity; inhibition, % at 34.9 µM; AID 540336; Q5AAJ8; 330,000 compounds, 0.16% hits; purified Rtt109/Vps75, ThioGlo CoA-SH fluorescence, 4 h;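 active means inhibition of at least 50% in every replicate; inconclusive means best replicate reaches 50% inhibition but some replicates fall short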
# Target sequence (Q5AAJ8 whole entry, looked up): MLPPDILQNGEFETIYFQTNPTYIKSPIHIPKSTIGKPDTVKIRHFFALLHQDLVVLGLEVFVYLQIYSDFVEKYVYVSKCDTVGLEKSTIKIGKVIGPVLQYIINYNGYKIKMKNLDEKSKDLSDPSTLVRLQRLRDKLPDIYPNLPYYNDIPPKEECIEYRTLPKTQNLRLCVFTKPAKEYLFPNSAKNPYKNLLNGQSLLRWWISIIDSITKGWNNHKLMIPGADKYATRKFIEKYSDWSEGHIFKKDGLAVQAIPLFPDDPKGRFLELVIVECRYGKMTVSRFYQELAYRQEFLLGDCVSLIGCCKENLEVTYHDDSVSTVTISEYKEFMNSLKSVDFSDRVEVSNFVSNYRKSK
# esBAF inh: blocks esBAF chromatin remodeling in mouse ES cells; AID 602393; Bmi1-luciferase knock-in reporter, 24 h; 100% = twice the neutral-well signal; 350,000 compounds, 2% hits; reporter increase, % at 12.5 µM; in the data active means activation above about 40%; inconclusive means no clear call, values can overlap the other calls;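 further: a rise in the Bmi1 reporter signal indicates esBAF inhibition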
# CDK5 p35 inh: CDK5/p35 (human) kinase inhibition; inhibition, % at 10 µM; Q00535+Q15078; Recombinant CDK5/p35, ADP-Glo luminescence, 60 min; 330,000 compounds, 0.01% hits; AID 488839;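 active means highest replicate inhibition of at least 50% and at least 75% of replicates reaching 50%; inconclusive means only one of the two criteria met; inactive means both criteria failed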
# Dyrk1A ADPGlo: blocks rat Dyrk1A kinase activity | Q63470 | ADP-Glo luminescence, NFATc1 peptide | inhibition, % at 12.5 µM | 310,000 compounds, 0.43% hits | AID 504441; in the data active means inhibition above about 50%
# Hits are given with their value; 0 = inactive; ? = inconclusive; - = no result shown.
SMILES,SMARCA2 activ,dFosB activator,Rtt109 Vps75,esBAF inh,CDK5 p35 inh,Dyrk1A ADPGlo
COc1ccc2cc3cc(C(=O)NCCC(C)C)oc3nc2c1,0,0,0,0,0,0
CC(=O)N(/N=C1\Sc2ccccc2C1=O)c1ccccc1C,0,0,0,0,0,0
CC(C)(C)c1ccc(-c2nnc(N)o2)cc1,0,0,0,58,0,0
COc1cc(C(=O)N/N=c2/sc3ccccc3n2C)cc(OC)c1OC,0,0,0,-,0,0
COCC#Cc1cnc2c(c1)C(=O)N([C@H](C)CO)C[C@@H](C)[C@@H](CN(C)C(=O)CN1CCOCC1)O2,-,-,-,0,-,-
CCNC(=O)COC(=O)c1ccc(-c2nc3ccccc3s2)s1,0,0,0,-,0,-
CC(C)(C)NC(=O)COc1ccc(-c2ccccc2)cc1,0,0,0,57,0,0
C[C@H](CO)N1C[C@H](C)[C@H](CN(C)C(=O)Nc2ccc3c(c2)OCO3)Oc2ccc(NC(=O)Cc3cn(C)c4ccccc34)cc2CC1=O,-,-,-,0,-,-
Cc1nnc(NC(=O)c2cccc(S(=O)(=O)N3CCc4ccccc43)c2)s1,0,0,0,0,0,0
Brc1ccc(COc2cccc3cccnc23)cc1,0,-,-,71.0,-,-
N/C(=N\OC(=O)c1ccncc1)c1cccc([N+](=O)[O-])c1,0,0,0,54,0,-
O=C(C[C@H]1CC[C@@H](NS(=O)(=O)c2ccc(F)cc2)[C@H](CO)O1)NCc1ccncn1,-,-,-,0,-,-
C[C@@H]1CN([C@@H](C)CO)S(=O)(=O)c2ccc(Br)cc2O[C@H]1CN(C)Cc1ccccc1,-,-,-,0,-,-
CC(=O)Nc1ccc(C=NNc2ccc([N+](=O)[O-])cn2)cc1,0,0,0,89,0,0
O=C(Cn1cc(C(F)(F)F)ccc1=O)N1CCCc2ccccc21,0,0,0,0,0,0
O=C(O)c1ccc(N=c2oc3cc(O)ccc3cc2C(=O)NCc2ccccc2)cc1,0,0,0,-,0,0
O=S(=O)(N[C@H]1CC[C@@H](CCn2cc(Cc3ccccc3)nn2)O[C@@H]1CO)c1ccccc1F,-,-,-,0,-,-
O=C(c1cc(COc2cccc(C(F)(F)F)c2)on1)N1C[C@H]2CC[C@H]1C2,0,0,0,58.0,0,0
NC(=O)C1CCN(c2nc(-c3ccccc3F)cs2)CC1,0,0,0,0,0,0
CC1=C(C(=O)N(C)C)CC(CC(=O)NC2CCCCC2)C(=O)N1CCC1=CCCCC1 (centres undefined),0,-,-,70,-,-
COc1cccc(NC(=S)Nc2cccc3ccccc23)c1,0,0,0,55,0,0
CN(C)CCCNc1c2ccccc2nc2ccccc12,0,72,0,0,0,0
CCc1nnc(NC(=O)CSc2nnc(CNc3cccc(Cl)c3)n2CC)s1,0,0,0,0,0,0
CSc1ccccc1OCc1cc(C(=O)N2CCCC2c2nonc2C)no1 (centres undefined),0,0,0,0,0,0
CCOc1ccccc1C(=O)NCC(=O)OCc1csc(CC(=O)Nc2ccc(C)cc2)n1,0,0,0,56.1,0,0
SMILES,SMARCA2 activ,dFosB activator,Rtt109 Vps75,esBAF inh,CDK5 p35 inh,Dyrk1A ADPGlo
COc1cc(/C=C2\CCC/C(=C\c3ccc(O)c(OC)c3)C2=O)ccc1O,0,0,0,0,0,0
O=C(C[C@@H]1C=C[C@H](NC(=O)C2CC2)[C@@H](CO)O1)Nc1nccs1,-,-,-,0,-,-
CC(C)C#Cc1cnc2c(c1)C(=O)N([C@@H](C)CO)C[C@H](C)[C@@H](CN(C)Cc1ccc3c(c1)OCO3)O2,-,-,-,0,-,-
Cc1cccc(N/N=C/c2ccc(C)s2)c1,0,0,0,74,0,0
O=S(=O)(N[C@H]1CC[C@@H](CCn2cc(-c3cccnc3)nn2)O[C@@H]1CO)c1ccccc1,-,-,-,0,-,-
CO[C@H]1CN(C)C(=O)c2ccc(NC(C)=O)cc2OC[C@@H](C)N(C(=O)Cc2ccccn2)C[C@H]1C,-,-,-,0,-,-
O=C(Nc1ccc2c(c1)CCCN2C(=O)c1ccccc1)c1ccccc1,0,0,0,46,0,0
COCC(=O)N(C)C[C@H]1Oc2cc(-c3cccnc3)ccc2S(=O)(=O)N([C@H](C)CO)C[C@H]1C,-,-,-,0,-,-
COc1ccc(C(=O)NNC2CC(=O)N(Cc3ccccc3)C2=O)cc1OC (centres undefined),7.9,0,0,0,0,0
Cc1nn(-c2nc3ccccc3s2)c(N)c1Sc1ccc(F)cc1,0,0,0,88.6,0,0
Oc1cccc(/C=N/Nc2cc(N3CCCC3)nc(N3CCCC3)n2)c1,0,57,0,-,0,0
O=C(Nc1ccc(C(F)(F)F)cc1)c1ccccc1,0,0,0,53,0,0
O=C(Cc1ccc(Br)cc1)N1CCCCCC1,0,0,0,57,0,-
CCN1C(=O)/C(=C/c2ccc(N3CCCC3)cc2)NC1=S,0,0,0,49,0,0
COc1ccc(-n2ncc3c(NCc4cccnc4)ncnc32)cc1,0,0,0,55,0,0
C[C@H](CO)N1C[C@H](C)[C@H](CN(C)C(=O)CC2CC2)Oc2ncc(-c3ccc(C#N)cc3)cc2C1=O,-,-,-,0,-,-
O=C(O)C[C@H]1C[C@H]2c3cc(NC(=O)NC4CCCCC4)ccc3O[C@H]2[C@H](CO)O1,-,-,-,0,-,-
c1cncc(-c2noc(CC3CCCCC3)n2)c1,0,0,0,42,0,0
C[C@H](O)[C@@H]1C(=O)N2CCc3ccc(N4CCN(C)CC4)cc3[C@@H]2C[C@@H]1N(C)C(=O)NC1CCCCC1,7.9,0,0,0,0,0
N#C[C@@H]1[C@H](c2ccc(C3=CCCC3)cc2)[C@@H](CO)N1C(=O)c1cccc(F)c1,-,-,-,0,-,-
O=C(Nc1ccc(Cl)c(Cl)c1)C1=Cc2ccccc2OC1,0,0,0,57,0,0
C[C@@H]1CN([C@@H](C)CO)C(=O)c2cc(NC(=O)Nc3ccc4c(c3)OCO4)ccc2O[C@@H](C)CCCCO[C@@H]1CN(C)S(=O)(=O)c1cn(C)cn1,-,-,-,47,-,-
CCCCN(CC)C(=O)c1cc2cc3ccc(OC)cc3nc2o1,0,0,0,88,0,0
COc1ccc(C(=O)N2CCN(c3ccc(F)cc3)CC2)cc1S(=O)(=O)NC1CC1,0,0,0,50,0,-
Nc1nn(-c2ccccc2)c(N)c1N=Nc1ccccc1F,0,0,0,-,0,0
SMILES,SMARCA2 activ,dFosB activator,Rtt109 Vps75,esBAF inh,CDK5 p35 inh,Dyrk1A ADPGlo
CN1[C@H](C(=O)NCC(F)(F)F)[C@@H](CO)[C@@H]2Cn3c(ccc(-c4ccc(F)cc4)c3=O)[C@@H]21,-,-,-,0,-,-
COc1nc(Nc2ccc([N+](=O)[O-])cc2)nc(NC2CCCCC2)n1,0,28.9,-,0,0,0
O=C(NCC1CCCO1)c1cc(-c2ccccc2F)no1 (centres undefined),0,0,0,57,0,0
Cn1ccc(C(=O)NC(=S)Nc2ccc([N+](=O)[O-])cc2O)n1,0,0,0,69.1,0,-
CCCNC(=O)CSc1nc(-c2cccs2)cc(C(F)(F)F)n1,0,0,0,0,0,0
CN(C)S(=O)(=O)n1cc(/C=C(\NC(=O)c2ccccc2)C(=O)N2CCCCC2)c2ccccc21,0,-,-,0,-,-
COc1ccccc1NC(=O)c1oc2ccc(C)cc2c1C,0,0,0,48,0,0
O=C(COC(=O)c1cnccn1)c1ccc([N+](=O)[O-])cc1,0,0,137,0,0,0
COc1ccc(/C=N/Nc2cc(N3CCCC3)nc(N3CCCC3)n2)cc1,0,23,-,0,0,0
